In PubChem BioAssay (EPA / NIEHS):
Activity calls are given as the source filed them. How the source made its calls: active means hit-call score of the fitted dose curve at least 0.9, where 1 is the maximum; inactive means score below 0.9.

What was measured:
[1] = BSK_hDFCGF_SRB: Viability Assessment in the BioMAP Diversity Plus: hDFCGF Assay (AID 2283061); conditions: primary human foreskin fibroblasts;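 further: cells exposed to compound for 24 h before the read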
Summary of the method: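 Viability was read as total protein: after 10% TCA fixation, wells were stained with 0.1% sulforhodamine B and read at 560 nm. Primary human foreskin fibroblasts were dosed for 24 h, with bidirectional fitting versus DMSO.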

[2] = read-out: TIMP metallopeptidase inhibitor 1 (TIMP1), TIMP1 (gene 7076); test: BSK_hDFCGF_TIMP1: BioMAP Diversity Plus: hDFCGF Assay for TIMP metallopeptidase inhibitor 1 (TIMP1) Biomarker Activity (AID 2283062); conditions: primary human foreskin fibroblasts; actives raise or lower the signal
Summary of the method: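 TIMP-1 measured by ELISA 24 h after chemical dosing of primary human skin fibroblasts, with gain or loss fitted relative to DMSO. Parallel SRB staining (560 nm) monitored overt cytotoxicity.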

[3] = read-out: Monokine induced gamma interferon (MIG), CXCL9 (gene 4283); test: BSK_hDFCGF_MIG: BioMAP Diversity Plus: hDFCGF Assay for Monokine induced gamma interferon (MIG) Biomarker Activity (AID 2283063); conditions: primary human foreskin fibroblasts; actives raise or lower the signal
Summary of the method: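 Human primary foreskin fibroblasts in the hDFCGF system, exposed to test chemical for 24 h; MIG measured by ELISA. Bidirectional curve fitting against DMSO negative control as activity baseline.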

[4] = read-out: Matrix Metallopeptidase 1 (MMP1), MMP1 (gene 4312); test: BSK_hDFCGF_MMP1: BioMAP Diversity Plus: hDFCGF Assay for Matrix Metallopeptidase 1 (MMP1) Biomarker Activity (AID 2283064); conditions: primary human foreskin fibroblasts; actives raise or lower the signal
Summary of the method: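 hDFCGF primary fibroblasts (human foreskin); chemical added; 24 h; MMP1 by ELISA; bidirectional fit vs DMSO.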

[5] = read-out: Plasminogen activator inhibitor-1 (PAI1), SERPINE1 (gene 5054); test: BSK_hDFCGF_PAI1: BioMAP Diversity Plus: hDFCGF Assay for Plasminogen activator inhibitor-1 (PAI1) Biomarker Activity (AID 2283066); conditions: primary human foreskin fibroblasts; actives raise or lower the signal
Summary of the method: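 Human foreskin fibroblasts in the hDFCGF system were dosed with compound for 24 h; PAI-1 was quantified by ELISA. Bidirectional curve fitting used DMSO as negative control and baseline.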

[6] = read-out: Intercellular Adhesion Molecule 1 (ICAM1), ICAM1 (gene 3383); test: BSK_KF3CT_ICAM1: BioMAP Diversity Plus: KF3CT Assay for Intercellular Adhesion Molecule 1 (ICAM1) Biomarker Activity (AID 2283067); conditions: primary human keratinocytes with fibroblasts; actives raise or lower the signal
Summary of the method: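 Cell-surface ICAM-1 was measured by ELISA 24 h after dosing primary human skin keratinocytes co-cultured with fibroblasts. Parallel SRB staining tracked overt cytotoxicity. Gain or loss of signal was fitted relative to DMSO.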

[7] = read-out: Interferon-gamma inducible Protein 10 (IP10), CXCL10 (gene 3627); test: BSK_KF3CT_IP10: BioMAP Diversity Plus: KF3CT Assay for Interferon-gamma inducible Protein 10 (IP10) Biomarker Activity (AID 2283068); conditions: primary human keratinocytes with fibroblasts; actives raise or lower the signal
Summary of the method: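 KF3CT co-culture (keratinocytes + foreskin fibroblasts), 24 h compound, IP-10 by ELISA; bidirectional fit vs DMSO baseline.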

[8] = BSK_KF3CT_SRB: Viability Assessment in the BioMAP Diversity Plus: KF3CT Assay (AID 2283069); conditions: primary human keratinocytes with fibroblasts;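 further: total protein by sulforhodamine B staining as a cytotoxicity measure; read 24 h after compound addition; fitted for both signal gain and loss against DMSO baseline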
Summary of the method: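 Keratinocytes co-cultured with foreskin fibroblasts (human primary); chemical added, 24 h; fix 10% TCA, stain 0.1% SRB, A560. Bidirectional fit vs DMSO.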

[9] = read-out: Interleukin-1 alpha (IL1a), IL1A (gene 3552); test: BSK_KF3CT_IL1a: BioMAP Diversity Plus: KF3CT Assay for Interleukin-1 alpha (IL1a) Biomarker Activity (AID 2283070); conditions: primary human keratinocytes with fibroblasts; actives raise or lower the signal
Summary of the method: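 Chemicals were dosed onto co-cultured human keratinocytes and foreskin fibroblasts, IL-1a was quantified by ELISA at 24 h, and activity was fitted in both directions relative to DMSO controls.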

[10] = read-out: TIMP metallopeptidase inhibitor 2 (TIMP2), TIMP2 (gene 7077); test: BSK_KF3CT_TIMP2: BioMAP Diversity Plus: KF3CT Assay for TIMP metallopeptidase inhibitor 2 (TIMP2) Biomarker Activity (AID 2283071); conditions: primary human keratinocytes with fibroblasts; actives raise or lower the signal
Summary of the method: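 Human primary keratinocyte/foreskin fibroblast co-culture dosed with chemical and sampled at 24 h. TIMP-2 levels quantified by ELISA; bidirectional fitting against DMSO negative control as baseline.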

[11] = read-out: Transforming growth factor beta 1 (TGFb1), TGFB1 (gene 7040); test: BSK_KF3CT_TGFb1: BioMAP Diversity Plus: KF3CT Assay for Transforming growth factor beta 1 (TGFb1) Biomarker Activity (AID 2283072); conditions: primary human keratinocytes with fibroblasts; actives raise or lower the signal
Summary of the method: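 Human keratinocyte plus foreskin fibroblast primary co-culture, dosed with chemical for 24 h. TGF-b1 quantified by ELISA. Activity fitted bidirectionally against DMSO negative control as baseline.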

[12] = read-out: C-C motif chemokine 2 (Homo sapiens) (UniProt P13500); test: BSK_KF3CT_MCP1: BioMAP Diversity Plus: KF3CT Assay for Monocyte Chemoattractant Protein 1 (MCP1/CCL2) Biomarker Activity (AID 2283073); conditions: primary human keratinocytes with fibroblasts; actives raise or lower the signal
Summary of the method: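 ELISA read-out of MCP-1, 24 h post-dose, in primary human skin keratinocytes co-cultured with fibroblasts. Parallel SRB staining monitors cytotoxicity; changes fitted both directions relative to DMSO.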

[13] = read-out: Matrix Metallopeptidase 9 (MMP9), MMP9 (gene 4318); test: BSK_KF3CT_MMP9: BioMAP Diversity Plus: KF3CT Assay for Matrix Metallopeptidase 9 (MMP9) Biomarker Activity (AID 2283074); conditions: primary human keratinocytes with fibroblasts; actives raise or lower the signal;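 on AC50: MMP9 protein level quantified by ELISA in the co-culture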
Summary of the method: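 Human keratinocyte/foreskin fibroblast co-culture; compound added; 24 h; MMP-9 by ELISA; bidirectional fit vs DMSO baseline.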

[14] = read-out: urokinase plasminogen activator (uPA), PLAU (gene 5328); test: BSK_KF3CT_uPA: BioMAP Diversity Plus: KF3CT Assay for urokinase plasminogen activator (uPA) Biomarker Activity (AID 2283075); conditions: primary human keratinocytes with fibroblasts; actives raise or lower the signal
Summary of the method: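 ELISA readout of uPA, analyzed for signal gain or loss relative to DMSO, from a human primary keratinocyte–foreskin fibroblast co-culture measured 24 h after chemical treatment.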

[15] = read-out: CD40, CD40 (gene 958); test: BSK_LPS_CD40: BioMAP Diversity Plus: LPS Assay for CD40 Biomarker Activity (AID 2283076); conditions: primary human HUVEC with PBMC; actives raise or lower the signal
Summary of the method: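 In the LPS system of human endothelial cells with peripheral blood mononuclear cells, CD40 levels were read by ELISA 24 h post-treatment. Signal changes in either direction were fitted against the DMSO baseline, with parallel SRB protein staining.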

[16] = read-out: E-selectin (Homo sapiens) (UniProt P16581); test: BSK_LPS_Eselectin: BioMAP Diversity Plus: LPS Assay for Eselectin Biomarker Activity (AID 2283077); conditions: primary human HUVEC with PBMC; actives raise or lower the signal
Summary of the method: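 E-selectin ELISA on LPS-stimulated endothelial cell/PBMC co-cultures, read 24 h post-treatment; gains and losses fitted against DMSO. Parallel SRB staining (0.1% SRB after 10% TCA fixation, 560 nm) flags overt cytotoxicity.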

[17] = read-out: Interleukin-8 (IL8), CXCL8 (gene 3576); test: BSK_LPS_IL8: BioMAP Diversity Plus: LPS Assay for Interleukin-8 (IL8) Biomarker Activity (AID 2283078); conditions: primary human HUVEC with PBMC; actives raise or lower the signal
Summary of the method: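 ELISA read-out of IL-8 after 24 h chemical treatment of LPS-activated endothelial/PBMC human primary co-cultures. Changes either up or down relative to DMSO; overt cytotoxicity checked by sulforhodamine B staining in parallel wells.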

[18] = BSK_LPS_SRB: Viability Assessment in the BioMAP Diversity Plus: LPS Assay (AID 2283079); conditions: primary human HUVEC with PBMC;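 further: total protein by sulforhodamine B absorbance as a cytotoxicity measure; measured one day after compound addition; fitted in both directions against DMSO so loss or gain of signal counts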
Summary of the method: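 SRB viability endpoint: cells fixed with 10% TCA, stained with 0.1% SRB, read at 560 nm, 24 h post-dose. HUVEC/PBMC co-culture; signal change in either direction scored relative to DMSO.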

[19] = read-out: Interleukin-1 alpha (IL1a), IL1A (gene 3552); test: BSK_LPS_IL1a: BioMAP Diversity Plus: LPS Assay for Interleukin-1 alpha (IL1a) Biomarker Activity (AID 2283080); conditions: primary human HUVEC with PBMC; actives raise or lower the signal
Summary of the method: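 Readout is IL-1a level by ELISA, 24 h post-dose, fitted as gain or loss relative to DMSO. System: LPS-activated human primary co-culture of vascular endothelium and peripheral blood mononuclear cells, with parallel SRB total-protein cytotoxicity.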

Measured: AC50

E-selectin (Homo sapiens), sequence (P16581 whole entry, looked up): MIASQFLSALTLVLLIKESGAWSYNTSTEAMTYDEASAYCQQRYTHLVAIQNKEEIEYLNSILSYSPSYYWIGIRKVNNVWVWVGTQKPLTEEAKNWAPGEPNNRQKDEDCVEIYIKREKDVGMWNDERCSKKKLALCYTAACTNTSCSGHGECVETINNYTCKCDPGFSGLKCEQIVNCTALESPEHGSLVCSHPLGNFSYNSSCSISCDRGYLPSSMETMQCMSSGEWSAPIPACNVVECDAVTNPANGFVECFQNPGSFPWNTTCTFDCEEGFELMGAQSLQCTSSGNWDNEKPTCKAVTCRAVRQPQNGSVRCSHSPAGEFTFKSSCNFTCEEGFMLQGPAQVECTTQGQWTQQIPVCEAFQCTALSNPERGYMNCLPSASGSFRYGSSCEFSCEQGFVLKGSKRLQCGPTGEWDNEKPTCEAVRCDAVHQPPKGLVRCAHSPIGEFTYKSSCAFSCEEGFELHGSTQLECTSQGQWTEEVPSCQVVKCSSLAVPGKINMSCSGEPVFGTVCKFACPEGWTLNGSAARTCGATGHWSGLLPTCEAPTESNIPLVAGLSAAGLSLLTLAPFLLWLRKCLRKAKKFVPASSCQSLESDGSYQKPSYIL

N#CN=C1SCCN1Cc1ccc(Cl)nc1
inactive: all assays above

CCOc1nc(F)cc2nc(S(=O)(=O)Nc3c(Cl)cccc3Cl)nn12
active: [7] 34 µM | [16] 20 µM
inactive: all other assays above

CCCN(CC)CC1COC2(CCC(C(C)(C)C)CC2)O1 (stereo not given)
active: [2] 3.97 µM | [3] 0.602 µM | [4] 1.43 µM | [7] 3.97 µM | [10] 6.62 µM | [12] 739 nM | [17] 15.7 µM
inactive: all other assays above

Cc1cnc(C2=NC(C)(C(C)C)C(=O)N2)c(C(=O)O)c1 (stereo not given)
inactive: all assays above

Cc1ccc(N=CN(C)C=Nc2ccc(C)cc2C)c(C)c1
active: [1] 28.4 µM | [2] 31 µM | [3] 29.7 µM | [4] 33.2 µM | [5] 29.7 µM | [7] 32.7 µM | [8] 28.6 µM | [10] 26.2 µM | [13] 31.3 µM | [14] 26.9 µM | [15] 29.5 µM | [16] 31.1 µM | [17] 33.6 µM | [18] 31.7 µM | [19] 30.2 µM
inactive: [6] | [9] | [11] | [12]

Cc1nc(N(C)C)nc(OC(=O)N(C)C)c1C
active: [1] 29.8 µM
inactive: all other assays above

COc1cc(OC)nc(NC(=O)NS(=O)(=O)c2ncccc2OCC(F)(F)F)n1
inactive: all assays above

Cc1cc(C)nc(Nc2ccccc2)n1
active: [17] 26.8 µM
inactive: all other assays above

CC(C)Nc1nc(Cl)nc(NC(C)C)n1
inactive: all assays above

CCOC(=O)C(C)OC(=O)c1cc(Oc2ccc(C(F)(F)F)cc2Cl)ccc1[N+](=O)[O-] (stereo not given)
active: [13] 5.83 µM | [18] 6.48 µM
inactive: all other assays above

COP(=S)(OC)Oc1ccc([N+](=O)[O-])c(C)c1
active: [13] 15.1 µM | [18] 10.6 µM
inactive: all other assays above

CCSC(=O)N1CCCCCC1
inactive: all assays above

CC(C)Oc1cccc(NC(=O)c2ccccc2C(F)(F)F)c1
active: [1] 20 µM | [18] 16.7 µM
inactive: all other assays above

CCC(C)n1c(=O)[nH]c(C)c(Br)c1=O (stereo not given)
inactive: all assays above

COC(=O)NC(=S)Nc1ccccc1NC(=S)NC(=O)OC
active: [4] 3.97 µM
inactive: all other assays above

COc1cc(Cl)c(OC)cc1Cl
inactive: all assays above

Nc1c(Cl)c(Cl)nc(C(=O)O)c1Cl
inactive: all assays above

N#Cc1c[nH]cc1-c1cccc2c1OC(F)(F)O2
active: [1] 5.56 µM | [4] 5.28 µM | [15] 7.2 µM | [18] 8.62 µM | [19] 14.8 µM
inactive: all other assays above

CCCCC(C#N)(Cn1cncn1)c1ccc(Cl)cc1 (stereo not given)
active: [5] 7.4 µM | [7] 0.148 µM
inactive: all other assays above

O=C(Nc1ccccc1-c1ccc(Cl)cc1)c1cccnc1Cl
active: [7] 0.128 µM | [12] 843 nM
inactive: all other assays above
